The values that follow come from PubChem BioAssay (Tox21).

Results filed as inconclusive are left out. The source made the active and inactive calls. Calls follow the shape of the dose curve; as a rule, active = well fitted cell-killing curve with a large enough effect in the repeat runs; inconclusive = weak or mixed curves, or effect the other way; inactive = no such curve, though single readings can be large or run the other way.

A short description of the assay: qHTS assay to identify small molecule agonists of the farnesoid-X-receptor (FXR) signaling pathway - cell viability counter screen (AID 743218). Also: nearly all actives have a fitted effect of over 45% in size. Conditions: FXR-bla HEK293T viability, CellTiter-Glo luminescence, 16 h; series mostly up to 62.6 µM. The text has this: U.S. Tox21 Program National Center for Advancing Translational Sciences [NCATS] NIH Chemical Genomics Center [NCGC] U.S. Environmental Protection Agency [EPA] National Institutes of Environmental Health Sciences [NIEHS] National Toxicology Program [NTP] U.S. Food and Drug Administration [FDA] Tox21 Assay Overview: The farnesoid-X-receptor (FXR), a nuclear hormone receptor, is highly expressed in liver, intestine, kidney and adrenal cortex. Natural ligands of FXR are the bile acids (Cholic acid, Chenodeoxy cholic acid etc). FXR is an important regulator of diverse metabolic pathways, including the bile acid homeostasis, lipid and glucose metabolisms. FXR regulates the expression of target genes by binding either as a monomer or as a heterodimer with the retinoid X receptor (RXR). Numerous studies have reported that FXR exerts protective function during cholestasis, diabetes, liver regeneration, and cancer. To identify compounds that activate FXR signaling, GeneBLAzer FXR-UAS-bla HEK 293T cell line (Invitrogen, Carlsbad, CA) containing a beta-lactamase reporter gene under the control of a UAS response element was used to screen the Tox21 10K compound library. The cytotoxicity of the Tox21 compound library against the FXR-bla cell line was tested in parallel by measuring the cell viability using CellTiter-Glo assay in the same wells.
Tox21 Assay Protocol Summary: FXR-bla cells were dispensed at 5000 cells/5uL/well in 1536-well black wall/clear bottom plates using a Multidrop Combi (Thermo Fisher Scientific, Waltham, MA) dispenser. After the assay plates were incubated at 37 C and 5% CO2 for 5 h, 23 nL of compounds dissolved in DMSO, positive controls or DMSO only was transferred to the assay plate by a Pintool station (Kalypsys, San Diego, CA). The assay plates were incubated at 37C for 16 h. After 1 uL of LiveBLAzerTM B/G FRET substrate was added using a Bioraptr Flying Reagent Dispenser (FRD) workstation (Beckman Coulter, Indianapolis, IN), the plates were incubated at room temperature for 2 h, and fluorescence intensity was measured by an Envision plate reader (PerkinElmer, Shelton, CT). For cell viability readout that measures cytotoxicity, 4uL/well of CellTiter-Glo reagent was added into the assay plates using a Bioraptr FRD. After 30 min incubation at room temperature, the luminescence intensity in the plates was measured using a ViewLux plate reader (PerkinElmer).
As for `CC(C)c1cccc(C(C)C)c1N`, the compound was called inactive.
Regarding `C[C@H]1O[C@@H](n2cc(F)c(=O)[nH]c2=O)[C@H](O)[C@@H]1O`, the outcome was inactive.
With `O=C(O)/C=C/c1ccc(Cn2ccnc2)cc1`, the outcome was inactive.
Take `CCc1cc(S(=O)(=O)O)c2cc(C(C)C)cccc1-2`: the call was inactive.
Turning to `O=C(CCOCCOCCOCCOCCC(=O)Nc1c(I)cc(I)c(C(=O)O)c1I)Nc1c(I)cc(I)c(C(=O)O)c1I`, the result was inactive.
With `C=CC(=O)N1CCOCC1`, the outcome was inactive.
`C=CCOc1nc(OCC=C)nc(OCC=C)n1`: the compound was classed as inactive.
In the case of `C=C(C)C(=O)NCCC[N+](C)(C)C` it was “inactive”; in that of `CCC(=O)c1cccc(Cl)c1`, “inactive”; in that of `CC(=O)O[C@H](CC(=O)[O-])C[N+](C)(C)C`, “inactive”.
As for `CCN(CC)C(=O)c1ccc(O)c(OC)c1`, the result was inactive.
`COc1cc(C(=O)N2CCOCC2)cc(OC)c1OC`: the compound was called inactive.
In the case of `C=C(C)C(=O)OCCCCCCCCCCCCCCCCCC` it was “inactive”.
Regarding `CCC(C(=O)NC(N)=O)c1ccccc1` (stereo not given), the result was inactive.
For `O=C(O)C(O)[C@H](O)[C@@H](O)[C@H](O)[C@H](O)CO` (stereo not given in full) the value was “inactive”; for `O=C(O)c1ccc[n+]([O-])c1`, “inactive”.
With `CCCCCCOC(=O)c1ccccc1O`, the compound was called inactive.
Consider `O=C1OC(=O)c2cc([N+](=O)[O-])ccc21`, for which the call was inactive.
With `CCCCNc1ccccc1`, the call was inactive.
Take `OCCN1C[C@H](O)[C@@H](O)[C@H](O)[C@H]1CO`: the compound was classed as inactive.
As for `C#CC(O)C(CC)CCCC` (stereo not given), the result was inactive.
Turning to `CCN1CCCC(OC(=O)C(c2ccccc2)c2ccccc2)C1` (stereo not given), the call was inactive.
For `C=C(C)[C@H]1CC=C(C)CC1` the value was “inactive”; for `CN1[C@@H]2CC[C@H]1CC(NC(=O)n1c(=O)[nH]c3ccccc31)C2` (stereo not given in full), “inactive”; for `Nc1ncnc2c1ncn2Cc1c(F)cccc1Cl`, “inactive”.
Turning to `O=C(O)c1ccccc1S`, the outcome was inactive.
Regarding `c1ccc(SCCSc2ccccc2)cc1`, the compound was called inactive.
In the case of `N#CC1(O)CCCCC1`, the compound was classed as inactive.
Take `CCN1CCN(c2cc3c(cc2F)c(=O)c(C(=O)O)cn3C2CC2)CC1`: the compound was called inactive.
In the case of `CCCC(=O)O[C@]1(C(=O)CCl)[C@@H](C)C[C@H]2[C@@H]3CCC4=CC(=O)C=C[C@]4(C)[C@@]3(F)C(=O)C[C@@]21C`, the compound was classed as inactive.
In the case of `O=c1[nH]c2ccccc2c(=O)n1CCCl`, the compound was called inactive.
On to `CCCC=O`, for which the outcome was inactive.
Consider `Cc1cc(C)cc(OCC2CNC(=O)O2)c1` (stereo not given), for which the compound was classed as inactive.
Take `CC(C)CCCC(C)NCCC(C)C` (stereo not given): the call was inactive.
`COCc1ccc(COC)cc1`: the result was inactive.
For the compound `CCOC(=O)Nc1ccc2c(c1)N(C(=O)CCN1CCOCC1)c1ccccc1S2`, the compound was called inactive.
Turning to `CCCCCCCCN(C)CCCCCCCC`, the outcome was inactive.
As to `COC(=O)CCCC(=O)O`, the call was inactive.
Consider `OCCCCCCO`, for which the compound was called inactive.
In the case of `CC1=CCC2C(C1)C2(C)C` (stereo not given) it was “inactive”.
